RMI-FANCM inh: inhibitors of human RMI core complex binding to FANCM MM2; Fluorescence polarization, RMI core complex with F-MM2 peptide; stronger effect = lower value; FP signal (polarization) at 33 µM; hit rate 0.58% among 70,000; in the data active = FP signal below about 40
Hits are given with their value; – = inactive; ! = a repeat was not active. Shown is part of a subset that was picked to be rich in hits.

SMILES	RMI-FANCM inh
N#CCCSc1ccccc1NC(=O)/C=C/C(=O)O	–
Cc1ccc(C)c(COC(=O)c2nnn(-c3ccc(Cl)cc3)c2C)c1	–
COc1ccc(-c2cc(-c3ccccc3)nc3sc(C(=O)Nc4nsc(-c5ccccc5)n4)c(N)c23)cc1OC	–
CN1CCN(C(CNC(=O)C(=O)Nc2cccc(C(F)(F)F)c2)c2ccsc2)CC1 (stereo not given)	–
CCOc1ccc(N2CC(NC(=O)NCC3CCCO3)CC2=O)cc1 (stereo not given)	–
O=C(Nc1ccc(-n2ccc(C(F)(F)F)n2)cc1)Nc1ccc2c(c1)CCO2	–
N=C(N)c1ccc(N)cc1	–
O=c1/c(=C/c2ccc(F)cc2F)sc2nc3ccccc3n12	–
CC12CCC(C(=O)N3CCC(C(=O)O)CC3)(CC1=O)C2(C)C (stereo not given)	–
Cc1ccc(N/C=C(\C#N)c2nc3ccccc3[nH]2)cc1	–
CC(C)C(NC(=O)COc1cccc(Br)c1)C(=O)O (stereo not given)	–
O=C(CSCCS(=O)(=O)c1ccc(Cl)cc1)Nc1ccccc1Cl	–
C=CCN1CCCC1CNC(=O)c1cc2[nH]nnc2cc1OC (stereo not given)	–
COC(=O)c1sc(-c2ccccc2)cc1NC(=O)c1ccccc1I	–
Cc1oc(-c2ccc(Cl)cc2[N+](=O)[O-])cc1C(=O)Nc1ccc(S(N)(=O)=O)cc1	13
Cc1nn(C2CCS(=O)(=O)C2)c(C)c1S(=O)(=O)Nc1ccccc1F (stereo not given)	–
Cc1ccc(-n2ncc3c(C)n[nH]c(=O)c32)c(C)c1	–
Cc1cccc(N2CCN(S(=O)(=O)c3ccc(F)c(C(=O)Nc4ccc(Br)cc4F)c3)CC2C)c1 (stereo not given)	–
Cc1ccc(C)c(-c2nnc(NC(=O)c3ccc(S(=O)(=O)N4CCc5ccccc54)cc3)o2)c1	18
CCCN1CCCc2cc(CCNC(=O)C(=O)NCC(C)C)ccc21	–
O=C(CN1CCN(Cc2nc(-c3ccco3)cs2)CC1)N1CCOCC1	–
O=C(CSC1CN(C(c2ccccc2)c2ccccc2)C1)N/N=C/c1ccc(Cl)cc1Cl	–
N#C/C(=C\c1ccc([N+](=O)[O-])cc1)c1nc2ccccc2[nH]1	–
CCN1CCCc2cc(CCNC(=O)C(=O)NCCN3CCOCC3)ccc21	–
CCCN1CCCc2cc(CCNC(=O)Cc3cccc(C)c3)ccc21	–
SMILES	RMI-FANCM inh
COc1ccc(-c2nc(SCC(=O)NCc3ccco3)c3c(=O)n(C)c(=O)n(C)c3n2)cc1OC	–
O=C(CN1CCN(Cc2nc(-c3ccco3)cs2)CC1)N1CCCC1	40
COc1ccc2nc(-c3ccc(C)c(NC(=O)C(C)Oc4ccc5c(c4)OCO5)c3)cn2n1 (stereo not given)	–
CCOc1ccccc1C(=O)Nn1cnc2c(cnn2C(C)(C)C)c1=O	–
Cc1ccc(-c2ccc(N3CCN(S(=O)(=O)c4cccnc4)CC3)nn2)cc1	–
O=C(Nc1ccc(Br)cc1)c1cnc2n(c1=O)CCS2	–
COc1ccc(OC)c(S(=O)(=O)Nc2ccc(C#N)cc2)c1	–
COCC(=O)Nc1ccc2c(c1)N(CCC(C)C)C(=O)C(C)(C)CO2	–
COc1cc(/C=C\C(=O)NCc2ccc3[nH]c4c(c3c2)CCCC4)cc(OC)c1OC	–
CN(C)S(=O)(=O)c1ccc(C(=O)NCCCn2nc(-c3ccco3)ccc2=O)cc1	–
Cc1occc1-c1nc2s/c(=C\c3ccc(-c4cccc(C(F)(F)F)c4)o3)c(=O)n2n1	16
CC(C)(C)c1ccc(-n2cccc2)c([N+](=O)[O-])c1	–
Cc1sc(N)c(C(N)=O)c1C	15
CCCN1CCCc2cc(CCNC(=O)COc3ccccc3F)ccc21	–
CCOC(=O)/C=C/C(=O)Nc1sc(C)c(C)c1C(N)=O	–
O=C(CC1NCCN(Cc2ccccc2)C1=O)N/N=C\c1cc(Cl)cc(Cl)c1O (stereo not given)	35!
O=C(Cn1ccn(-c2cccc3ccccc23)c(=O)c1=O)Nc1ccc(Br)cc1F	–
C(=N/Nc1nnc(-c2ccccc2)c(-c2ccccc2)n1)/c1ccncc1	–
Cc1sc(N)c(C(=O)c2cccc(C(F)(F)F)c2)c1C	–
N/C(=N\OC(=O)Nc1cccc(C(F)(F)F)c1)c1ccno1	–
O=C(/C=C/c1ccc(-c2cccs2)s1)Nc1cccc(C(F)(F)F)c1	–
N#CCCN1CCN(C2=NC(=O)/C(=C\c3ccc(-c4cccc(C(F)(F)F)c4)o3)S2)CC1	–
O=C(N/N=C\c1ccc([N+](=O)[O-])s1)c1nc(-c2ccc([N+](=O)[O-])o2)no1	–
Cc1cc(C(=O)N2CCN(C3c4ccccc4-c4ccccc43)CC2)c(C)o1	–
Cc1oc(-c2cccc(C(F)(F)F)c2)cc1C(=O)Nc1ccc(S(N)(=O)=O)cc1	–
SMILES	RMI-FANCM inh
Cc1ccc2c(c1)NC(=O)c1cc(NC(=O)c3c(-c4ccccc4Cl)noc3C)ccc1O2	–
C=CC1=C(C(=O)O)N2C(=O)[C@@H](NC(=O)C(=NO)c3csc(N)n3)[C@H]2SC1	34
C[N+](C)(C)CCSSCC[N+](C)(C)C	–
CCCCCCCCCCCCCO	–
O=C(Nc1ccc(S(=O)(=O)Nc2ncccn2)cc1)c1cnc2n(c1=O)CCS2	20
Cc1ccc(NC(=O)CCCn2nc(-c3ccc(Cl)cc3)ccc2=O)cc1F	–
Cc1nc2ncccc2c(=O)n1-c1cccc(NC(=O)c2ccc(Br)o2)c1	–
N=C(N)c1ccc(OCCCCCOc2ccc(C(=N)N)cc2)cc1	-2!
CC(C)N1CCC(CNC(=O)Cc2cccs2)CC1	–
CCOc1ccc(-c2noc(CSc3nc4ccsc4c(=O)n3C3CC3)n2)cc1	39
CS(=O)(=O)c1cccc(-c2nnc(NC(=O)c3ccc(S(=O)(=O)N4CCc5ccccc5C4)cc3)o2)c1	–
CCc1ccc2ncc(C#N)c(Nc3ccc(OC)cc3)c2c1	–
O=C(CSc1nccn2nc(-c3ccc(F)cc3)cc12)Nc1ccccc1Cl	–
Cn1nnc2c(N3CCc4ccccc43)ncnc21	–
N#Cc1c(NC(=O)c2cccc(Br)c2)sc2c1CCCC2	–
Cc1ccc(N2C(=O)C=CC2=O)c([N+](=O)[O-])c1	-7
Cc1ccc2oc(C(=O)N(Cc3ccccc3)c3ccccc3)cc2n1	–
NC(=O)SCC(=NS(=O)(=O)c1ccc(Cl)cc1)Nc1cccc2ccccc12	30
CCN1CCC[C@H]1CNC(=O)c1c(OC)ccc(Br)c1OC	–
CCS(=O)(=O)Nc1ccc(S(=O)(=O)Nc2nc(C)cc(C)n2)cc1	–
Cc1ccccc1C(=O)N/N=C\c1ccc(OC(=O)c2ccccc2)cc1	–
CCOC(=O)c1nn(-c2ccc(OC)cc2)c(=O)c2c(NC(=O)c3c(OCC)ccc4ccccc34)scc12	–
CO/N=C(/C(=O)N[C@@H]1C(=O)N2C(C(=O)O)=C(C[N+]3(C)CCCC3)CS[C@H]12)c1csc(N)n1	–
O=C(O)/C=C\C(=O)Nc1cccc2ccccc12	-3
COC(=O)Cn1c(=NC(=O)c2ccc(F)cc2)sc2cc(OC)ccc21	28
Cc1noc(C)c1-c1nc(-c2ccc(Cl)cc2)no1	–
COc1cc(/C=C2\SC(=O)N(CC(=O)Nc3nccs3)C2=O)cc(OC)c1OC	–
COC(=O)c1sc(-c2ccccc2)cc1NC(=O)c1cc2c(ccc3ccccc32)oc1=O	31
Cc1nc2ccccc2nc1C	–

Screening results: PubChem, Small Molecule Screening Facility, UW Madison
